# High-throughput results (PubChem BioAssay)
# Sampled rows, rich in hits. Any-hit rate of the full collection: about 3.9%.
# USP2a block: qHTS Assay for Inhibitors of Ubiquitin-specific Protease USP2a Using CHOP2 as the Reporter; Potency, µM (highest dose often 38.3 µM), inactives show top-dose activity change, negative = inhibition, actives largely listed as inhibitors; Ubiquitin carboxyl-terminal hydrolase 2 (Homo sapiens), O75604; USP2 core, Ub-CHOP2 coupled fluorogenic reporter, 485/531; 330,000 compounds, 0.01% hits;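 note: potency is the fitted concentration of half-maximal effect; plate controls were DMSO wells for no effect and full inhibition by NEM control for full effect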
#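 USP2 core (10nM final) preincubated 30min RT with compound in 20mM Tris-HCl pH 8.0, 2mM CaCl2, 2mM beta-mercaptoethanol, 0.05% CHAPS; 25nM Ub-CHOP2 plus 25nM reporter substrate added, fluorescence (Ex485/Em531) read after 60min.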
# D1 antag: Antagonist of Human D 1 Dopamine Receptor: qHTS; D(1A) dopamine receptor (Homo sapiens), P21728; AID 504652, 2011; activity change, negative = inhibition, % at 10 µM; HEK293 TREx D1 cells, calcium flux, dopamine EC80; stronger effect = lower value; 360,000 compounds, 3.2% hits; in the data active = activity change below about -30%; note: % is set by controls: 0 for no effect and ±100 for the full control effect
#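 Tetracycline-induced HEK293 T-REx cells with force-coupled D1 receptor were loaded with a no-wash calcium dye. Compound was added after a 10 s baseline and read kinetically for 180 s; EC80 dopamine was then added and calcium flux followed another 180 s.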
# Eya2 inh: qHTS Assay for Inhibitors of the Phosphatase Activity of Eya2; Protein phosphatase EYA2 (Homo sapiens), O00167; Potency, µM (doses to about 76.9 µM), for the others: at the top dose activity, negative = inhibition, hits mostly inhibitors; 330,000 compounds, 0.006% hits; recombinant Eya2, OMFP fluorescence dephosphorylation (OMFP is methylfluorescein phosphate); AID 488837, 2010; note: potency is the fitted concentration of half-maximal effect; % is set by controls: 0 for no effect and ±100 for the full control effect
#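 Eya2 protein (added as 0.2 uM solution) was preincubated with compound for 10 min at ambient temperature in 50 mM HEPES pH 7.5, 50 mM NaCl, 5 uM MgCl2, 0.05% BSA, 1 mM DTT. OMFP (added at 50 uM) then reacted 10 min; fluorescence read at 485/525 nm.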
# GALK inhibitor: qHTS Assay for Inhibitors of Human Galactokinase (GALK) | P51570 | Purified GALK, Kinase-Glo residual ATP luminescence | Potency, µM (doses to about 57.5 µM), for inactives: top-dose activity change, negative = inhibition, hits mostly inhibitors | 270,000 compounds, 0.007% hits | AID 1868, 2009; note: potency is the fitted concentration of half-maximal effect; % is set by controls: 0 for no effect and ±100 for the full control effect
# Target sequence (P51570 whole entry, looked up): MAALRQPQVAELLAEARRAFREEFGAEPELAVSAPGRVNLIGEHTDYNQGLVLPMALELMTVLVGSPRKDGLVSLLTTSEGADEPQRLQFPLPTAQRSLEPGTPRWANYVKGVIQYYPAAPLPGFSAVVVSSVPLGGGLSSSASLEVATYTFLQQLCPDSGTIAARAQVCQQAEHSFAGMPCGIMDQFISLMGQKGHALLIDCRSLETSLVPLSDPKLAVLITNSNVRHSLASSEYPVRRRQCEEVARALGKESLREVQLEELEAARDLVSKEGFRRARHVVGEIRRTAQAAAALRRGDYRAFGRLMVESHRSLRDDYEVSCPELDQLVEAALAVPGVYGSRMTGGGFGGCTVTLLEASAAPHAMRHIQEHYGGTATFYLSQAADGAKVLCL
#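 The enzyme phosphorylates galactose (100 uM) using ATP (35 uM); inhibition is detected as higher residual ATP, quantified by bioluminescence after 1 h reaction at room temperature, pH 8.0.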
# D1 PAM: Potentiators of Human D1 Dopamine Receptor: qHTS; 360,000 compounds, 0.036% hits; HEK293 TREx D1 cells, calcium flux, dopamine EC20 potentiation; potentiation, % at 10 µM; D(1A) dopamine receptor (Homo sapiens), P21728; in the data active = potentiation above about 30%; note: 0% is about no effect
# D1 ag: Allosteric Agonists of the Human D1 Dopamine Receptor: qHTS. D(1A) dopamine receptor (Homo sapiens), P21728. activation, % at 2 µM. 360,000 compounds, 1% hits. HEK293 T-REx D1 cells, calcium flux, agonist mode; in the data active = activation above about 30%; note: 0% is about no effect
#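 Tetracycline-induced HEK293 TREx D1 cells, force-coupled to calcium signalling, were dye-loaded with a no-wash calcium kit. Compound was pin-added after a 10 s baseline. Fluorescence was read kinetically at 1 cycle/s for 180 s, with calcium rises flagged as agonism.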
# Active calls of the source: *; ? = inconclusive; / = not tested or not shown. Unless noted, calls come from the whole dose curve; as a rule, active = well fitted inhibition curve with a large enough effect; inconclusive = small, poorly fitted or top-dose-only effect, or effect the other way; inactive = flat fitted curve, though single readings scatter.
SMILES,USP2a block,D1 antag,Eya2 inh,GALK inhibitor,D1 PAM,D1 ag
COc1ccc(C[C@H]2CN3C(=NC[C@@H]3C(C)C)N2CCNC(=O)c2ccc(C)c(Br)c2)cc1,6%,0,13%,0%,-3,30*
COc1ccc(Cn2c(=O)c3cccnc3n(Cc3ccc([N+](=O)[O-])cc3)c2=O)cc1,1%,3,12%,7%,-1,16
COc1ccc(-c2cn3cccnc3n2)cc1NC(=O)Nc1ccc(Cl)cc1,/,-1,/,/,-5,0
O=C(CNC(=O)Cc1ccccc1)NCc1cccc(C(F)(F)F)c1,1%,1,-6%,4%,/,1
O=C(NCCc1ccccn1)c1cccc(S(=O)(=O)N2CCc3ccccc32)c1,2%,-36*,2%,10%,-3,9
CCOCCCN1C(=O)c2[nH]nc(-c3ccccc3O)c2C1c1ccc(CC)cc1 (configuration not stated),/,4,/,/,10,-1
CC(C)(C)NC(=S)Nc1cccc(C(F)(F)F)c1,3%,-1,-2%,8%,-9,31*
COc1ccc(C(=O)Nc2nc3ccccc3n2CCOc2ccc(Cl)cc2)cc1,/,-11,/,/,-3,4
O=C(CSCCO)Nc1cccc([N+](=O)[O-])c1,2%,-1,-1%,0%,-6,0
CC1=C(C)C(=O)N(c2ccccn2)C1=O,0%,6,13%,-3%,3,1
Cc1ccc(S(=O)(=O)c2cn(Cc3ccccc3)c3cc(N4CCCCC4)c(F)cc3c2=O)cc1,/,-12,/,/,-3,-1
CC(=O)N1CC(C)Sc2ccc(S(=O)(=O)NCCc3ccccc3)cc21 (configuration not stated),-4%,-10,1%,0%,-5,26
O=C1c2cccc3c(N4CCCCC4)ccc(c23)C(=O)N1c1ccccn1,23%,-27,-9%,-4%,-6,154*
O=c1c2cc(Cl)ccc2nc(-c2ccc(Cl)c(Cl)c2)n1O,0%,-45*,?,-5%,-10,88*
COc1ccc(S(=O)(=O)NCc2ccc3c(c2)OCO3)cc1C,2%,-87*,-4%,0%,-1,1
Cc1ccc(CNC(=O)/C=C/c2c(Cl)cccc2Cl)cc1,1%,-36*,5%,0%,-2,6
OC(CNCCc1ccc(Cl)cc1)COCc1ccco1 (configuration not stated),1%,-6,5%,11%,-3,4
Cc1ccccc1NCc1ccc([N+](=O)[O-])s1,-1%,-32*,-2%,5%,-9,-3
COc1ccc(CN2CC(=O)N(c3ccc(Cl)cc3)C2=S)cc1OC,-1%,-5,-12%,/,-1,4
CCN1CCN(Cc2c(O)ccc3oc(C)c(C(=O)Nc4cccc(Cl)c4C)c23)CC1,/,-6,/,/,0,23
Cn1c(=O)c2c(ncn2CC(O)CNc2ccc(Cl)cc2)n(C)c1=O (configuration not stated),/,-37*,/,0%,-6,2
O=C(CNC(=O)c1ccccc1)N[C@H](C(=O)Nc1cc(C(F)(F)F)ccc1Cl)c1ccccc1,/,7,/,/,-2,4
COC(=O)c1cc(NC(=O)CSc2ncn[nH]2)ccc1Cl,-1%,-44*,16%,5%,-4,1
O=C(CCSCc1cccc(Cl)c1)NCc1ccc(F)cc1Cl,/,0,/,/,3,10
CC(=O)c1cc(C#N)c(SCCC(C)C)nc1C,0%,-41*,-6%,-2%,0,8
